Compounds with a hit are over-represented: about 3.4% of the library has one in this group of screens.
Tau fibril ThT = blocks human tau fibril formation measured by thioflavin T; P10636; recombinant tau K18 P301L, heparin-induced fibrillization, ThT fluorescence; Potency, µM (series often up to 57.4 µM), hits mostly inhibitors; actives 2.1% (n = 270,000); AID 1460; further: nearly all actives have a fitted effect of over 55% in size
Target sequence (P10636 561-689 P618L limits assumed): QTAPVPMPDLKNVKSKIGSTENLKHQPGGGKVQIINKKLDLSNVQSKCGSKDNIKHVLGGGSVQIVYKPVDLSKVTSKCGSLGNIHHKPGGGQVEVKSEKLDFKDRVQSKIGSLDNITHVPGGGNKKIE
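Using a mix of unlabeled (15 uM) and Alexa 594-labeled (0.24 uM) tau K18 P301L, heparin-triggered fibrillization over 6 hr at 37 C was scored by ThT fluorescence.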
Tau FP inhib = tau fibrillization inhibition (FP). P10636. K18 P301L tau heparin fibrillization, Alexa594 FP, 6 h. Potency, µM (doses to about 57.7 µM), most hits filed as inhibitors. actives 0.39% (n = 280,000); further: nearly all actives have a fitted effect of over 55% in size
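FP of Alexa 594-tau after heparin (20 uM) induction. Substrate: human K18 P301L, 15 uM unlabeled, 0.24 uM labeled. Buffer 100 mM sodium acetate pH 7. 6 hr, 37 C.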
RGS12 GoLoco inh-1 = inhibitors of human Gai1-RGS12 GoLoco interaction (red fluorophore). AID 880. Gai1:RGS12 GoLoco peptide FP, rhodamine, 10 min. Potency, µM (top dose mostly 61.6 µM), usual class: inhibitors. actives 0.44% (n = 230,000). P63096; active means well fitted inhibition curve with a large enough effect, not every such curve was filed as active; inactive means no such curve, though single readings can be large or run the other way; further: nearly all actives have a fitted effect of over 30% in size
Target sequence (P63096 whole entry, looked up): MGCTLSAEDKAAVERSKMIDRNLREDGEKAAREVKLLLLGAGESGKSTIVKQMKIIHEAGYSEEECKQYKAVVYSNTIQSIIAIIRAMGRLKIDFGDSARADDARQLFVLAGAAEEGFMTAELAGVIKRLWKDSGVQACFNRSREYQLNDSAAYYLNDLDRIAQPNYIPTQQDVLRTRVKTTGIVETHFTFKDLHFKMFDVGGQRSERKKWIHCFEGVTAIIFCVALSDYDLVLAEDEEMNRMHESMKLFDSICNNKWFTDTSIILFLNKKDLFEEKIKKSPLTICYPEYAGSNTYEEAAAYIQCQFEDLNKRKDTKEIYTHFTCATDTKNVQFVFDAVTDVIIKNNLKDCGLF
Tau fluor cs = counter-screen for tau fibril formation inhibitors; actives 0.93% (n = 280,000); tau K18 P301L Alexa594 fluorescence, heparin fibrillization; Potency, µM (top dose mostly 57.7 µM); AID 1463; further: nearly all actives have a fitted effect of over 55% in size
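Human tau K18 P301L (15 uM unlabeled, 0.24 uM Alexa 594-labeled) in 100 mM sodium acetate pH 7 with 20 uM heparin, 6 hr at 37 C. ThT 30 uM added, 1 hr ambient; Alexa 594 FP and total fluorescence read at 555/632 nm.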
KDM4E inh = inhibitors of human JMJD2E histone demethylase; JMJD2E catalytic domain, FDH-coupled NADH fluorescence (FDH is formaldehyde dehydrogenase); actives 1.6% (n = 230,000); Potency, µM (doses to about 57.1 µM), most hits filed as inhibitors; AID 2147; B2RXH2; active means well fitted inhibition curve with a large enough effect, not every such curve was filed as active; inconclusive means small, poorly fitted or top-dose-only effect, or another doubt; inactive means no such curve, though single readings can be large or run the other way; further: nearly all actives have a fitted effect of over 50% in size
RGS12 GoLoco inh-2 = RGS12 (human) GoLoco motif inhibition, red FP; Gai1/rhodamine-RGS12 GoLoco peptide fluorescence polarization; actives 50% (n = 110); shares compounds with RGS12 GoLoco inh-1; Potency, µM (top dose mostly 57.1 µM), usual class: inhibitors; AID 2390
tau fibril sed = reduces sedimented tau K18 P301L aggregates. shares compounds with Tau fibril ThT. recombinant tau K18 P301L (four-repeat tau fragment), sedimentation SDS-PAGE densitometry. inhibition, % at 100 µM. actives 50% (n = 110). AID 1720; in the data active means inhibition above about 40%; inconclusive means no clear call, values can overlap the other calls; inactive means below about 18%
Each line names hits and unclear results; the compound was inactive in the other large screens (follow-up assays come after a bar, where shown); ! = not active in a repeat; [ ] = dose if it differs, or a comment. Unless noted, the call rests on the fitted dose curve; in most records, active means well fitted curve in the direction sought with a large enough effect; inconclusive means small, poorly fitted or top-dose-only effect, or another doubt; inactive means no such curve, though single readings can be large; an effect the other way counts as inactive or inconclusive.

CCCc1n(CC(O)COCC2CC=CCC2)c2ccccc2[n+]1C (centres undefined)	none | RGS12 GoLoco inh-2 14.1µM
Cc1ccc(NCc2cc3cc4c(cc3n(CC(=O)Nc3ccc(C)cc3)c2=O)OCCO4)cc1	Tau fluor cs inconclusive (no result: RGS12 GoLoco inh-1, KDM4E inh) | tau fibril sed inactive
Cc1cc2nc3c(=O)n(CCc4ccccc4)c(=O)[nH]c3nc2cc1N	Tau FP inhib inconclusive, RGS12 GoLoco inh-1 7.94µM, Tau fluor cs 8.91µM[quencher], KDM4E inh 31.6µM (no result: Tau fibril ThT) | RGS12 GoLoco inh-2 inconclusive
c1ccc(C2=NN(c3ccccc3)CC2)cc1	Tau fibril ThT inconclusive, Tau fluor cs inconclusive, KDM4E inh inconclusive
NCCc1ccc(O)c(O)c1	Tau fibril ThT inconclusive, Tau FP inhib inconclusive, KDM4E inh 12.6µM | tau fibril sed inactive
Cc1ccc(N)cc1O	none (no result: Tau fibril ThT, Tau FP inhib, Tau fluor cs, KDM4E inh)
CCCCn1c(=O)[nH]c2nc3cc(N)ccc3nc2c1=O	RGS12 GoLoco inh-1 12.6µM | RGS12 GoLoco inh-2 8.91µM
CCOCCCNC(=O)C1CCN(C(=O)c2cc3sccc3n2C)CC1	none (no result: RGS12 GoLoco inh-1, KDM4E inh)
CCCCCCCCCCCCCCCC[n+]1cccc2ccccc21	RGS12 GoLoco inh-1 2.24µM, KDM4E inh inconclusive | RGS12 GoLoco inh-2 4.47µM
CN1C(CC(=O)c2ccccc2)CCCC1CC(O)c1ccccc1 (centres undefined)	RGS12 GoLoco inh-1 22.4µM! | RGS12 GoLoco inh-2 inactive
Nc1ccc2nc3c(=O)n(C4CCCCC4)c(=O)[nH]c3nc2c1	RGS12 GoLoco inh-1 25.1µM, KDM4E inh inconclusive | RGS12 GoLoco inh-2 11.2µM
Cc1nc2ccc(NC(=O)/C=C/C(=O)O)cc2nc1C	KDM4E inh inconclusive
C[N+](C)(C)CC[N+]1(C)Cc2c(Cl)c(Cl)c(Cl)c(Cl)c2C1	none
COc1ccc(NC(=O)C23CCC(C)(C(=O)O2)C3(C)C)cc1 (centres undefined)	none
Cc1c(-c2ccc(Cl)cc2)c(=O)oc2c(CN3CCN(C)CC3)c(O)ccc12	none (no result: RGS12 GoLoco inh-1, KDM4E inh)
COc1cccc(C(=O)N/N=C/c2ccc(Oc3ccc([N+](=O)[O-])cn3)c(OC)c2)c1	Tau fibril ThT inconclusive, Tau fluor cs inconclusive | RGS12 GoLoco inh-2 17.8µM
C[n+]1cn(CC(O)COCc2ccccc2)c2ccccc21 (centres undefined)	RGS12 GoLoco inh-1 15.8µM | RGS12 GoLoco inh-2 14.1µM
Cc1ccc(Cn2c(=O)n(Cc3ccccc3Cl)c(=O)c3ccccc32)cc1	none (no result: RGS12 GoLoco inh-1, KDM4E inh)
CCc1cccc(CC)c1NC(=O)c1c(C)oc2ccc(O)c(CN3CCN(C)CC3)c12	none (no result: RGS12 GoLoco inh-1, KDM4E inh)
CCC(=O)Nc1ccc(-c2nnc(SCC(=O)N3CCCCC3)n2C)cc1	Tau fibril ThT inconclusive | RGS12 GoLoco inh-2 inactive
Cn1c(SCC(=O)Nc2ccccc2)nnc1-c1ccc(NC(=O)CCc2ccccc2)cc1	none | RGS12 GoLoco inh-2 inactive
COc1ccc(S(=O)(=O)c2cnc(SCC(=O)Nc3cc(F)ccc3C)[nH]c2=O)cc1Cl	Tau fibril ThT inconclusive (no result: RGS12 GoLoco inh-1, KDM4E inh)
Cc1cc2c(cc1C)[n+](C)cn2CC(O)COCc1ccccc1 (centres undefined)	RGS12 GoLoco inh-1 11.2µM | RGS12 GoLoco inh-2 22.4µM
N#Cc1ccc(S(=O)(=O)N2CCC(Oc3cccc(C(F)(F)F)c3)CC2)cc1	none (no result: RGS12 GoLoco inh-1, KDM4E inh)
Cc1ccc(C)c(NC(=O)C2CCCN(S(=O)(=O)c3cccc4nsnc34)C2)c1 (centres undefined)	none (no result: RGS12 GoLoco inh-1, KDM4E inh)
Cc1ccccc1OCc1nnc(SCC(=O)Nc2ccc3c(c2)oc2ccccc23)n1C	Tau fibril ThT inconclusive, KDM4E inh inconclusive | RGS12 GoLoco inh-2 inactive
C=CCn1c(=O)[nH]c2nc3cc(N=CN(C)C)c(C)cc3nc2c1=O	RGS12 GoLoco inh-1 28.2µM, KDM4E inh inconclusive (no result: Tau fibril ThT) | RGS12 GoLoco inh-2 28.2µM
O=C(Nc1ccccc1)Nc1ccccc1	none | tau fibril sed inactive
COc1ccccc1C(=O)NCCn1cc(SCC(=O)Nc2ccccc2F)c2ccccc21	none (no result: RGS12 GoLoco inh-1, KDM4E inh)
O=C1/C(=C/c2cccnc2)SC(=S)N1c1ccccc1	none
CCOc1ccc(-n2c(C)cc(/C=N/Nc3nc(C)cc(=O)[nH]3)c2C)cc1	Tau fibril ThT inconclusive, Tau fluor cs inconclusive, KDM4E inh inconclusive
